This note sets out measurements from the supplement of paper PMC11001985.

A number with no mark means an inactive call.

UniProt P07355, sequence (P07355 whole entry): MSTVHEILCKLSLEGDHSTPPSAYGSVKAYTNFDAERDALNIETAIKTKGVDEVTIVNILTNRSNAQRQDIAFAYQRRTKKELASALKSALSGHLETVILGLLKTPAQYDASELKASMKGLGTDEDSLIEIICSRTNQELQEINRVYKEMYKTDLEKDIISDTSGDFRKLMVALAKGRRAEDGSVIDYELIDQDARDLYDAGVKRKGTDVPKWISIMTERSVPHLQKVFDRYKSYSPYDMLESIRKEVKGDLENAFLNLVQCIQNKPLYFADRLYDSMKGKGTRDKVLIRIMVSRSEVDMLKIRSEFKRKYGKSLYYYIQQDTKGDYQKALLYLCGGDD
UniProt P49327, sequence (P49327 whole entry, looked up): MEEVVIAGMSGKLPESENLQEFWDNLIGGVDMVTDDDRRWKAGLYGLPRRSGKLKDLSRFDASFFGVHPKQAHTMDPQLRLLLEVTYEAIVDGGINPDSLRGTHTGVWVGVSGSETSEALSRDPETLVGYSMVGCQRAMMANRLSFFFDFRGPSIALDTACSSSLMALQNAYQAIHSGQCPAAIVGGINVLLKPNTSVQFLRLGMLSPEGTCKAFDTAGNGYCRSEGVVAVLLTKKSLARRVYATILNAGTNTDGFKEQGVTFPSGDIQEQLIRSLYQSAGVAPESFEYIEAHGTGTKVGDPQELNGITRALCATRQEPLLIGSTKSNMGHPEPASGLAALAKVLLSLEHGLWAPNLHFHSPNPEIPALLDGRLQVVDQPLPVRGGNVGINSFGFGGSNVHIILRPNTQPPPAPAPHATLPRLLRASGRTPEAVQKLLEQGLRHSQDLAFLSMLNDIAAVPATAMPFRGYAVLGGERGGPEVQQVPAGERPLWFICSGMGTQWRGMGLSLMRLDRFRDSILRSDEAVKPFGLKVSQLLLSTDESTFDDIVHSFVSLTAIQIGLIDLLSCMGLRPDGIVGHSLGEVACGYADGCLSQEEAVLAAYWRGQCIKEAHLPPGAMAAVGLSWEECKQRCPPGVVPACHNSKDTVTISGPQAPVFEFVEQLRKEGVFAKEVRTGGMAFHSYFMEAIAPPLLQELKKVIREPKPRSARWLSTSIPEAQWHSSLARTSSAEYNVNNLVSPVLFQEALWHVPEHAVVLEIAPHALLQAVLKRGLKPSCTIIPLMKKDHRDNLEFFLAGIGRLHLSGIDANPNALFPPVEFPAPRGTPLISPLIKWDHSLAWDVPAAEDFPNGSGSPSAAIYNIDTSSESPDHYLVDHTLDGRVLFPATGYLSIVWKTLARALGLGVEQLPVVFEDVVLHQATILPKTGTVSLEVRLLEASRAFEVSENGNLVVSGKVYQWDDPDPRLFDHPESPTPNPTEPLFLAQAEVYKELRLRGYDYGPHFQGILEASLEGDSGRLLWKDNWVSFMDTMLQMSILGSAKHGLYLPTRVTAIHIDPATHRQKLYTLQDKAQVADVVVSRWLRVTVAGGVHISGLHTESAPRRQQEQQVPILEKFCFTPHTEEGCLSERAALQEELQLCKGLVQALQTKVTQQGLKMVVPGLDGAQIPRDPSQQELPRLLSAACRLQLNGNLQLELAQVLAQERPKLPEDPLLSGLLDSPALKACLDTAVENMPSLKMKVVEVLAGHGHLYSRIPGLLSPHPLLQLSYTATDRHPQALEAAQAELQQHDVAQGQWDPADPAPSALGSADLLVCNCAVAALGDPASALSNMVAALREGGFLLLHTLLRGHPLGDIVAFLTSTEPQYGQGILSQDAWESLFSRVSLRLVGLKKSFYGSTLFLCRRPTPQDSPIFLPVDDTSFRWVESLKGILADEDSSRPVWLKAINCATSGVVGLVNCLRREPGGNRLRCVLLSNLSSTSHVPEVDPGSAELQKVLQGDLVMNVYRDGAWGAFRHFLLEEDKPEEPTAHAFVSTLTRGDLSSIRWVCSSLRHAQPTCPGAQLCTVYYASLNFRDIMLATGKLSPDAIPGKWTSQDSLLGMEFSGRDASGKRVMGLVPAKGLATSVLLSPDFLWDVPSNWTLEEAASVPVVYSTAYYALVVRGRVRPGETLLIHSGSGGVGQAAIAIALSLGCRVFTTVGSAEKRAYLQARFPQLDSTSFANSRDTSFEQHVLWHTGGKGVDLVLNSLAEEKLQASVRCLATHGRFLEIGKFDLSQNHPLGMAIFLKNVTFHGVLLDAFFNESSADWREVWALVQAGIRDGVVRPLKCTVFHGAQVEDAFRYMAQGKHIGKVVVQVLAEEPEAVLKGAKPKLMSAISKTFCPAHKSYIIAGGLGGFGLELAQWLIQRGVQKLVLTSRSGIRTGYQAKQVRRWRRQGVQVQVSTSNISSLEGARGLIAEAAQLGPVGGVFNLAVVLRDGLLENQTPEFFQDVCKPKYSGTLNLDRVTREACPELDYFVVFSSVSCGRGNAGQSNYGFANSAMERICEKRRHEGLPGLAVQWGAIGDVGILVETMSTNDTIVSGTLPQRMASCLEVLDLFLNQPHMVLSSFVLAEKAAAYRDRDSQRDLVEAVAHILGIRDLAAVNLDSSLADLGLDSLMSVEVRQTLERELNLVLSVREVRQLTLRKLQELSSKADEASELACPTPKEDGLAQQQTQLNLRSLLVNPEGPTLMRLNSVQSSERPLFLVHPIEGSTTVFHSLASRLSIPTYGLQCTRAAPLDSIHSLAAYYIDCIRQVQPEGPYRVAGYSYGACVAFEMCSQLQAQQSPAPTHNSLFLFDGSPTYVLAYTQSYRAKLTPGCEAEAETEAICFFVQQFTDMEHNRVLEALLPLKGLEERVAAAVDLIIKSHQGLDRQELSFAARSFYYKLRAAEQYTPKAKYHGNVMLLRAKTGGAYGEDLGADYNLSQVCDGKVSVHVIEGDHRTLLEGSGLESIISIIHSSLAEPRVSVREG
UniProt P32004, sequence (P32004 whole entry): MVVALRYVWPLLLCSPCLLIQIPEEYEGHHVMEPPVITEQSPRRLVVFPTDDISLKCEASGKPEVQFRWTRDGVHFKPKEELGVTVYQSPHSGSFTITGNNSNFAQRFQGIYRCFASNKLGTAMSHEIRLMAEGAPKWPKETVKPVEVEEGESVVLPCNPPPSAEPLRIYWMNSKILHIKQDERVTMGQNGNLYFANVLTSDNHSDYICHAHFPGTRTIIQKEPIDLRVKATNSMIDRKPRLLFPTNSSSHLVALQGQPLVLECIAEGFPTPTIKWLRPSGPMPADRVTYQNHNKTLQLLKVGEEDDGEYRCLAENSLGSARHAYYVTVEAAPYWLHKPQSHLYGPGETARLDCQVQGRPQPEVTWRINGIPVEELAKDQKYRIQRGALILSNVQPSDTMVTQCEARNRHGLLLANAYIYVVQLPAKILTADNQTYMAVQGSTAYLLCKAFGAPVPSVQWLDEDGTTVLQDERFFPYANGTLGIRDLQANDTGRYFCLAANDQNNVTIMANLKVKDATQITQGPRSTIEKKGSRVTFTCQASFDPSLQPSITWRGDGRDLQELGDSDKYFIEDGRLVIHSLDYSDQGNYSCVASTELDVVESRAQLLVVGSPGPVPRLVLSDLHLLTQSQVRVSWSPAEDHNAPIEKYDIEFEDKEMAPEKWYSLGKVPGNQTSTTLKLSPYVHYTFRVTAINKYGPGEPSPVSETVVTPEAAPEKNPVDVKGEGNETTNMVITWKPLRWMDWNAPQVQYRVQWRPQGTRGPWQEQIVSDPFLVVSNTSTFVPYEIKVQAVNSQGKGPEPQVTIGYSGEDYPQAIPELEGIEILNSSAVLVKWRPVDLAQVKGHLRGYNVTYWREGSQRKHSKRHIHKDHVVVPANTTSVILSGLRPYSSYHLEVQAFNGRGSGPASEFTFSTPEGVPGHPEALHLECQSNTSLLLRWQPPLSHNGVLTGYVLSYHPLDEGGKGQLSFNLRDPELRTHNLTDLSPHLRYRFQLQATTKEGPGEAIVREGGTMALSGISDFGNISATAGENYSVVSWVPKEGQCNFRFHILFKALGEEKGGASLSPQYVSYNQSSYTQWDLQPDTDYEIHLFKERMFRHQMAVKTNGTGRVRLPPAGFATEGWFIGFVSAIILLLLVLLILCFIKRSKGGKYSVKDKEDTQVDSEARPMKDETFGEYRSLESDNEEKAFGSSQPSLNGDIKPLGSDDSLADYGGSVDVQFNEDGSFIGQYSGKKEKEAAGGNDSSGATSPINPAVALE
UniProt O75955, sequence (O75955 whole entry): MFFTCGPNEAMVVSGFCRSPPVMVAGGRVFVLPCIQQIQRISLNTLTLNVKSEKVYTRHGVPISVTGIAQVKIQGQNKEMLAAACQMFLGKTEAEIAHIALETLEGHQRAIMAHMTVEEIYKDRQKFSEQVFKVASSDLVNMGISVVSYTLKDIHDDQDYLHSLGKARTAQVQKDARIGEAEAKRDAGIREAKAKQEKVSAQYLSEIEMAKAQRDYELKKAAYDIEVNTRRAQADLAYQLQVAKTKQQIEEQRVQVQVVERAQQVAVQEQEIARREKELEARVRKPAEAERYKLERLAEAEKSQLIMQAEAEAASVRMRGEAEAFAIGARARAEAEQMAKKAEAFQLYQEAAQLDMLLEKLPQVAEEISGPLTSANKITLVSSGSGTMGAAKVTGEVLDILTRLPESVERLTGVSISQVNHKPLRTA
UniProt Q13740, sequence (Q13740 whole entry): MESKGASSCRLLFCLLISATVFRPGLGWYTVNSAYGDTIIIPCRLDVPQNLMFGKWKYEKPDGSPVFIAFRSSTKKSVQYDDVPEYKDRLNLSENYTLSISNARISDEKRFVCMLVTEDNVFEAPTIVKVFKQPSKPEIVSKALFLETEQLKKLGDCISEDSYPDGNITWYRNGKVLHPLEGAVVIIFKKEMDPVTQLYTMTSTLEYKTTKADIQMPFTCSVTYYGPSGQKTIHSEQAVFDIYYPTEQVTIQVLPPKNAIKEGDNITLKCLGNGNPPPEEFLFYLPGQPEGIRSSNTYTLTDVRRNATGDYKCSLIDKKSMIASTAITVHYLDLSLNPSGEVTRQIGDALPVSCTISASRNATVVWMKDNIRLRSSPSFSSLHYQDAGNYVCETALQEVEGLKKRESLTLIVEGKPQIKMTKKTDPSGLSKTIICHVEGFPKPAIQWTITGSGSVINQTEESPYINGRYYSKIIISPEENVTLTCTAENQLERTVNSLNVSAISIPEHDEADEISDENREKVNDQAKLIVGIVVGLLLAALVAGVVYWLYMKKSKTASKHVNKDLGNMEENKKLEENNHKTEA

Compound in this assay: C#CCNC(=O)CCSSCCC(=O)NCCc1ccc(C=O)c(C=O)c1
Put plainly: lysine labeling ratio R10:1 (500 µM / 50 µM probe), SILAC-ABPP in living cells; higher = lower intrinsic lysine reactivity toward the probe, active = 2 or less. The settings on record: HeLa; probe concentrations 500 vs 50 µM. The method in brief:
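An alkyne-tagged lysine probe with a disulfide linker labelled living HeLa cells in PBS at room temperature at either 50 µM or 500 µM, using SILAC light and heavy cells in forward and reverse label swaps. Lysates were mixed, clicked to biotin-azide, trypsin-digested, enriched on neutravidin, DTT-released, alkylated and measured by LC-MS/MS on a TIMS-TOF Pro. Each lysine's R is the filtered median high-probe/low-probe MS1 peptide ratio, combined as the median over forward and reverse replicates, with 20 as the upper limit.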
As to “ANXA2 (lysine site: K279) (UniProt P07355)”, the “lysine labeling ratio R10:1” value was 5.78. Under “FLOT1 (lysine site: K246) (UniProt O75955)” stands 2.54; under “FOLR1 (lysine site: K52) (UniProt P15328)”, 12.6. Next, “PDIA4 (lysine site: K582) (UniProt P13667)”: 2.17. Take “L1CAM (lysine site: K119) (UniProt P32004)”: the “lysine labeling ratio R10:1” value was 3.56. Next, “PDCD6IP (lysine site: K303) (UniProt Q8WUM4)”: 2.47; “HSPD1 (lysine site: K469) (UniProt P10809)”: 4.7. Next, “P4HB (lysine site: K71) (UniProt P07237)”: 7.22; “FLNB (lysine site: K976) (UniProt O75369)”: 1.86 (active). Under “SAFB2 (lysine site: K829) (UniProt Q14151)” stands 1.92 (active). Take UniProt P62899 (lysine site: K70): the “lysine labeling ratio R10:1” value was 12.9. For UniProt Q32P28 (lysine site: K662), the “lysine labeling ratio R10:1” value is 5.32.

On to “CELSR2 (lysine site: K2176) (UniProt Q9HCU4)”, for which the “lysine labeling ratio R10:1” value was 4.05. Under “CCT2 (lysine site: K154) (UniProt P78371)” stands 3.78; under UniProt Q86V81 (lysine site: K134), 4.23.

Regarding “ALCAM (lysine site: K60) (UniProt Q13740)”, the “lysine labeling ratio R10:1” value is 2.97. Under “FASN (lysine site: K1704) (UniProt P49327)” stands 2.46; under “BASP1 (lysine site: K143) (UniProt P80723)”, 3.54. Under “CALD1 (lysine site: K605) (UniProt Q05682)” stands 3.32; under “CDH2 (lysine site: K448) (UniProt P19022)”, 3.81; under “ANXA2 (lysine site: K49) (UniProt P07355)”, 3.95. With UniProt P62244 (lysine site: K71), the “lysine labeling ratio R10:1” value is 3.24.

As to “PA2G4 (lysine site: K238) (UniProt Q9UQ80)”, the “lysine labeling ratio R10:1” value was 1.53 (active). “ITGA6 (lysine site: K594) (UniProt P23229)”: the “lysine labeling ratio R10:1” value is 6.44. Under UniProt P78333 (lysine site: K385) stands 2.8; under “UGT8 (lysine site: K195) (UniProt Q16880)”, 1.49 (active); under “MYH9 (lysine site: K656) (UniProt P35579)”, 2.88. Next, “FASN (lysine site: K673) (UniProt P49327)”: 2.24; UniProt Q15223 (lysine site: K190): 1.25 (active). Under “ITGA1 (lysine site: K849) (UniProt P56199)” stands 0.921 (active). Take “MCAM (lysine site: K134) (UniProt P43121)”: the “lysine labeling ratio R10:1” value was 3.83. Under “PSMA7 (lysine site: K28) (UniProt O14818)” stands 2.85. As for UniProt Q15149 (lysine site: K567), the “lysine labeling ratio R10:1” value was 14.2. For the target “SERPINH1 (lysine site: K39) (UniProt P50454)”, the “lysine labeling ratio R10:1” value was 5.74. As to “IMPDH2 (lysine site: K422) (UniProt P12268)”, the “lysine labeling ratio R10:1” value is 1.55 (active). In the case of UniProt P05186 (lysine site: K74), the “lysine labeling ratio R10:1” value was 6.22.

On to “SLC3A2 (lysine site: K257) (UniProt P08195)”, for which the “lysine labeling ratio R10:1” value is 1.64 (active). Under “SPTBN1 (lysine site: K1878) (UniProt Q01082)” stands 4.5; under “ACTN4 (lysine site: K643) (UniProt O43707)”, 7.08; under “L1CAM (lysine site: K230) (UniProt P32004)”, 5.86.
